Sampled rows, rich in hits. Any-hit rate of the full collection: about 3.6%.
Pf apPOL inh – Pf-apPOL inhibitors, biochemical, fluorescence | actives 0.25% (n = 210,000) | Plasmodium falciparum apicoplast DNA polymerase (apPOL) | inhibition, % at 10 µM | Recombinant Pf-apPOL, molecular beacon fluorescence, 1.5 h
mHTT-CaM PPI inh – mutant huntingtin-calmodulin interaction inhibitors – biochemical, AlphaScreen, primary screen; AlphaScreen His-mHTT/GST-CaM binding, luminescence; actives 3.6% (n = 190,000); inhibition, % at 15 µM;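 further: 0% = both proteins with DMSO and 100% = one protein alone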
* marks the source's active call; other numbers are inactive results. No stated cut-off is given here; in the data, active means inhibition above about 50%; inactive means the rest.

What do the screens show for `C[C@@H]1CC=C[C@H]2[C@H]1C(=O)N(Cc1ccccc1)[C@H]2c1ccc(-c2ccc(F)cc2)cc1F`?
Pf apPOL inh: -2; mHTT-CaM PPI inh: -4

How did CCC/C=C/c1ccc(CN2C(C)C(=O)N(Cc3cn(Cc4ccco4)nn3)CCS2(=O)=O)cc1 (configuration not stated) do in these assays?
Pf apPOL inh: -4; mHTT-CaM PPI inh: 35

What do the screens show for `Cc1ccc(CC(=O)Nc2nnc(C3CC(=O)N(c4ccc(F)cc4)C3)o2)cc1` (configuration not stated)?
Pf apPOL inh: -8; mHTT-CaM PPI inh: 0

How did N#Cc1cc2c(nc1SCCS(=O)(=O)Cc1ccccc1)CCCC2 do in these assays?
Pf apPOL inh: 0; mHTT-CaM PPI inh: -2

How did O=C(Nc1cccc(N=Cc2cc(Cl)ccc2O)c1)c1ccco1 do in these assays?
Pf apPOL inh: -4; mHTT-CaM PPI inh: 29

Results for COc1ccc(N2CC(c3nnc(NC(=O)Cc4ccc(Cl)cc4)o3)CC2=O)cc1 (configuration not stated) ?
Pf apPOL inh: -1; mHTT-CaM PPI inh: 5

What do the screens show for `COc1ccccc1Nc1cc(C(F)(F)F)nc2c(OC)ccc(OC)c12`?
Pf apPOL inh: 6; mHTT-CaM PPI inh: 69*

Results for COc1ccc(CCNC(=O)c2ccc3[nH]c4c(c3c2)CN(C(C)=O)CC4)cc1OC ?
Pf apPOL inh: -8; mHTT-CaM PPI inh: 46

How did COc1ccc(N(Cc2ccc(F)cc2)C(=O)c2ccco2)cc1 do in these assays?
Pf apPOL inh: 7; mHTT-CaM PPI inh: -12

Results for S=c1[nH]nc(-c2ccccn2)n1/N=C/c1cccnc1 ?
mHTT-CaM PPI inh: active

What do the screens show for `CNCC(O)COc1ccc(C)cc1C` (configuration not stated)?
Pf apPOL inh: -1; mHTT-CaM PPI inh: -2

Results for Cc1ccc(C(=O)N2CCC(CCNS(=O)(=O)c3cccc4nsnc34)CC2)cc1 ?
Pf apPOL inh: -2; mHTT-CaM PPI inh: 51*

What do the screens show for `CN(C)c1ccc(Nc2c([N+](=O)[O-])cc([N+](=O)[O-])c3cccnc23)cc1`?
Pf apPOL inh: -12; mHTT-CaM PPI inh: 87*

How did Cc1[nH]n2c(=O)cc(-c3ccccc3)nc2c1-c1ccccc1 do in these assays?
Pf apPOL inh: -5; mHTT-CaM PPI inh: 11

Results for CCCN1C(=O)Cc2ccccc2C1C(=O)NCc1ccccc1OC (configuration not stated) ?
Pf apPOL inh: 0; mHTT-CaM PPI inh: -1

What do the screens show for `O=C1Nc2ccccc2C12CCN(S(=O)(=O)c1cccc(Cl)c1)C2` (configuration not stated)?
Pf apPOL inh: -1; mHTT-CaM PPI inh: 77*

What do the screens show for `CC(C)(C)N=C1Nc2ccccc2NC12CCCN(C(=O)Nc1ccc3c(c1)OCCO3)C2` (configuration not stated)?
Pf apPOL inh: 1; mHTT-CaM PPI inh: 94*

How did Cc1ccc(S(=O)(=O)Nc2nc(-c3ccccc3)c(-c3ccccc3)o2)cc1 do in these assays?
Pf apPOL inh: -6; mHTT-CaM PPI inh: 50*

What do the screens show for `COc1ccc(C2CC(c3ccc(F)cc3)=NN2C(=O)CN2CCOCC2)cc1` (configuration not stated)?
Pf apPOL inh: -4; mHTT-CaM PPI inh: 64*

Results for NC(=O)/C(=C\c1ccccc1)NC(=O)c1ccc(Br)o1 ?
Pf apPOL inh: -3; mHTT-CaM PPI inh: 4

Results for CCN1C(=O)c2ccccc2Oc2ccc(C(=O)NCc3cccs3)cc21 ?
Pf apPOL inh: -9; mHTT-CaM PPI inh: 5

How did CC(=O)c1ccc(S(=O)(=O)N2CCCC2C(=O)NCc2csc(C)n2)cc1 (configuration not stated) do in these assays?
Pf apPOL inh: -1; mHTT-CaM PPI inh: 6

Results for COc1ccc(C2C=C(c3ccc(Cl)cc3)Nc3nc(CCCO)nn32)cc1OC (configuration not stated) ?
Pf apPOL inh: 12; mHTT-CaM PPI inh: 52*

What do the screens show for `COC(=O)c1scc(C)c1NC(=O)C(C#N)=Cc1ccc(C#N)cc1`?
Pf apPOL inh: -4

Results for Cc1oc(C2CCN(C(=O)c3cc4ccccc4[nH]3)CC2)nc1C(=O)N1CCCC1 ?
Pf apPOL inh: 1; mHTT-CaM PPI inh: 83*

Results for COCCNC(=O)NCCC1CCN(S(=O)(=O)c2ccc(C)cc2)CC1 ?
Pf apPOL inh: 3; mHTT-CaM PPI inh: 55*

Results for O=C1OC(c2ccc([N+](=O)[O-])cc2)=N/C1=C\c1ccc(Cl)cc1Cl ?
Pf apPOL inh: -1; mHTT-CaM PPI inh: 4

How did CC(C)n1c(C2CCN(C(=O)Nc3ccc(Cl)cc3F)C2)nc2ccncc21 (configuration not stated) do in these assays?
Pf apPOL inh: -5; mHTT-CaM PPI inh: 9

Results for CCOC(=O)C(=O)NC1CCc2[nH]c3ccc(C)cc3c2C1 (configuration not stated) ?
Pf apPOL inh: 0; mHTT-CaM PPI inh: 21

Results for CCN(CC)C(=O)C1CCCN(Cc2ccc([N+](=O)[O-])o2)C1 (configuration not stated) ?
Pf apPOL inh: -28; mHTT-CaM PPI inh: 2

What do the screens show for `CCOC(CNC(=O)c1ccc2c(c1)ncn2-c1ccc(C)c(Cl)c1)OCC`?
Pf apPOL inh: 26; mHTT-CaM PPI inh: 9

How did CCCC(=O)N1CCC(O)(c2ccccc2)C(N2CCCC2)C1 (configuration not stated) do in these assays?
Pf apPOL inh: -11; mHTT-CaM PPI inh: 6

Results for C=CCNc1nc(-c2c(C)nc3ccccn23)cs1 ?
Pf apPOL inh: 14; mHTT-CaM PPI inh: 9
